Insulin prom inh: TRM-6 insulin promoter activity inhibition | TRM-6 cells (human fetal islet line), insulin promoter-eGFP reporter, imaging; reporter expression induced with tamoxifen | inhibition, % at 2 µM | 130,000 tested, 0.9% active | AID 1273;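 active = inhibition above the mean plus 3 SD, with well images judged a real hit on visual review, cut at about 60% in these data, passing the limit was not always enough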
Insulin prom up: MIN6 insulin promoter up-regulation. MIN6 insulin promoter-GFP reporter, high-content imaging; hits give high values. z-score at 5 µM. 190,000 tested, 0.3% active. AID 1625;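 active = z-score above 3 at 5 µM with at least 500 cells counted in the well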
L major viab: Leishmania major promastigote growth inhibition. Leishmania major promastigotes, resazurin fluorescence viability. inhibition, % at 10 µM. 200,000 tested, 9% active; in the data active = inhibition above about 50%;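 note: promastigotes grown with compound for 44 hours at 28 °C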
Autophagy mod: autophagy modulation, high-content screen; MEF GFP-LC3 puncta imaging; test concentration mostly 10 µM; calls only at 10 µM (by protocol); 190,000 tested, 0.98% active; AID 463193;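 active = percentage of spot-positive cells more than 3 SD above its plate mean, without a fluorescence outlier flag or 80% toxicity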;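 note: spot-positive cell cutoff set from DMSO-treated cells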
WT yeast gro inh: growth inhibition of WT yeast, mitochondrial fusion screen. mitochondrial fusion phenotypic screen, WT strain. inhibition, % at 10 µM. 190,000 tested, 2.1% active; in the data active = inhibition above about 58%; tested in S. cerevisiae
* hit, by the source's call; i = inactive; . = not tested or not shown; + = active, no number. Only some compounds are listed: those with a hit (about 11% of all), similar ones and a draw of the others.

SMILES	Insulin prom inh	Insulin prom up	L major viab	Autophagy mod	WT yeast gro inh
O=C(O)CCCNC(=O)CC1S/C(=N/N=C/c2ccccc2O)NC1=O (centres undefined)	36	0.1	-6	i	5
CCOC(=O)N1CCN(C(=O)c2ccccc2NC(=O)c2ccc(C(C)(C)C)cc2)CC1	-38	-0.03	74*	i	29
CCOc1ccccc1NC(=O)C(NCC1CCCCC1)c1ccccc1 (centres undefined)	56	-0.59	27	i	74*
COc1ccc(NC(=O)c2sc3nc(Cc4ccccc4)cc(C(F)(F)F)c3c2N)cc1OC	-5	-0.33	16	i	-4
CCn1c(C)nc2cc(C(=O)NNC(=O)c3ccc(Cl)nc3)ccc21	50	0.23	-5	i	-37
c1ccc2cc(CSCc3nc4ccccc4[nH]3)ccc2c1	46	-0.4	19	i	74*
Cc1ccccc1-n1nc2c(c1NC(=O)/C=C\c1ccc3c(c1)OCO3)CSC2	-66	0.73	68*	i	32
CCCCN(CCCNC(=O)CN1C(=O)COc2ccccc21)c1ccccc1	.	0.24	7	+	-2
O=C(CSc1nc(C2CC2)nc2ccccc12)N1c2ccccc2Sc2ccc(C(F)(F)F)cc21	53	-0.58	16	i	12
CC1CCCN(c2nc3c(c(=O)n(C)c(=O)n3C)n2CCSc2nc3ccccc3s2)C1 (centres undefined)	.	3.2*	42	i	46
Cc1nnc(SCc2c(Cl)cccc2[N+](=O)[O-])s1	-10	-0.31	80*	i	-3
CCN(CC)N=Nc1ccc(C(=O)O)cc1	15	-0.04	69*	i	-6
CC(C)CCCNc1nc(N2CCOCC2)nc(N2CCOCC2)n1	.	-0.23	24	i	-8
CCOC(=O)c1c(C)oc2cc(Br)c(OC)cc12	.	-0.11	2	i	11
Cc1ccc2nc(NC3=NCN(Cc4ccc5c(c4)OCO5)CN3)nc(C)c2c1	1	.	100*	i	.
CC(C)(C)C(=O)N1CCN(c2ccc([N+](=O)[O-])c(-n3nc(-c4ccccc4)c4ccccc4c3=O)c2)CC1	36	0.03	57*	i	-1
O=[N+]([O-])c1ccccc1SN(Cc1ccccc1)c1ccccn1	-25	-0.05	2	i	56
CC(C)N(c1ccccc1)c1ccc(NC(=O)CCl)cc1	.	-0.31	55*	i	-44
Cc1ccc2c(c1)NC(=O)C(CC(=O)NCCCN1CCN(c3cc(C)ccc3C)CC1)O2 (centres undefined)	.	-0.69	22	+	5
Cc1nc2sc3c(c2c(=O)[nH]1)CCCCC3	.	0.54	.	.	.
CCN1CCN(C(=S)NCCc2ccccc2)CC1	-22	.	86*	i	4
CC1CCC(C(C)C)C(OCC(O)C[N+]2(C)CCCCC2)C1 (centres undefined)	.	-0.19	-5	i	-5
O=C(CSCc1ccccc1)NCCCN1CCOCC1	.	0.19	18	i	-2
Cc1ccc(C(C)n2cc(C(=O)NCCN3CCN(C)CC3)nn2)cc1 (centres undefined)	.	0.73	92*	i	-20
Cc1cccc(N2CCN(C(=S)Nc3ccc4nc(N5CCN(C)CC5)cc(C)c4c3)CC2)c1C	31	.	101*	+	27
SMILES	Insulin prom inh	Insulin prom up	L major viab	Autophagy mod	WT yeast gro inh
COc1ccc(C(=O)C[n+]2ccc3c(c2)nc(-c2ccc(OC)cc2OC)n3C)cc1	.	-1.6	87*	i	19
Cc1cccc(C)c1NC(=O)NC1CC2CCC(C1)N2Cc1cccs1 (centres undefined)	-19	-0.39	0	i	12
C=CCn1c(Cc2csc(N)n2)nnc1SCC(=O)OCC	62	-0.52	3	i	5
COc1ccc(NC(=O)c2ccc(S(=O)(=O)N(C)C)cc2)cc1	.	-0.02	1	i	-2
Cc1ccc(-c2cc(C(=O)N/N=C/c3c(C)nn(C)c3C)c3ccccc3n2)cc1C	-5	-0.27	82*	i	11
COc1cccc(NC(=O)CC2S/C(=N\S(=O)(=O)c3ccccc3)N(c3ccccc3)C2=O)c1 (centres undefined)	14	0.73	61*	i	10
Cc1ccc(N/N=C/c2c(C)c(C#N)c(=O)n(C)c2O)cc1C	.	0.33	80*	i	27
CCOC(=O)NC(=O)CSc1nnc(C)s1	64	0.5	-4	i	11
CNC(=O)c1[nH]cnc1C(=O)N[C@@H](C)C(=O)OC(C)(C)C	.	0.42	-6	i	3
COC(=O)C1=C(C(=O)OC)C(c2ccccc2O)c2sc(=O)[nH]c2S1 (centres undefined)	0	0.04	-2	i	-3
CCCCCCC1CCC(C(=O)N2CCOCC2)CC1 (centres undefined)	-25	-0.52	-2	i	17

Screening data (PubChem)
